# Compound activity from PubChem.
# MPTP block: mitochondrial permeability transition pore inhibitors, primary screen, biochemical, isolated mouse mitochondria, absorbance; Ca2+ swelling absorbance, 30 min; inhibition, % at 10 µM; actives 1.4% (n = 360,000);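 active = inhibition of 50% or more, scaled per plate between neutral and stimulator controls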;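 also: 0% = DMSO wells given calcium and 100% = 1 mM EGTA wells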
# NR3A LBD binder: binders of NR3A ligand-binding domain, primary screen, biophysical, differential scanning fluorimetry, uHTS; Glutamate receptor ionotropic, NMDA 3A (GRIN3A) ligand-binding domain; NR3A LBD differential scanning fluorimetry, Tm shift; 0% = protein alone, 100% = glycine-bound protein; Tm shift relative to glycine control, % at 25 µM; actives 2.5% (n = 340,000);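 active = melting temperature shift of at least 10% of the positive control shift, at one fixed dose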
# CRFBP-R2 agonist: agonists of CRF-BP/CRF-R2 complex, primary screen, cell-based, HEK293, calcium dye fluorescence, uHTS; AID 588473, 2011; activation, % at 13.2 µM; actives 0.46% (n = 350,000); calcium dye fluorescence (FLIPR); percent of saturating CRF peptide response; CRF-binding protein / CRF receptor 2 complex (human);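 active = activation of at least 50%, plus an integration ratio under a set limit after plate pattern correction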;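 also: plate controls were neutral control wells without compound for no effect and CRF at EC100 for full effect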
# CRFR2-BP antag: antagonists of CRF-BP/CRF-R2 complex, primary screen, cell-based, HEK293, calcium dye fluorescence, uHTS | CRF-induced calcium fluorescence | inhibition, % at 11.8 µM | actives 0.59% (n = 350,000) | AID 588475, 2011;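 active = inhibition of the ligand-induced calcium signal above about 50% at the single tested concentration, limit read from the data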
# TMEM16A act: TMEM16A chloride channel activators or potentiators, primary screen, cell-based, HTS. Anoctamin-1 (Mus musculus), Q8BHY3. HEK293 TMEM16A/YFP-H148Q/I152L, iodide quench fluorescence; hits give low values. B-score at 10 µM. actives 0.3% (n = 340,000). AID 623877, 2012;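 active = fluorescence-ratio B-score plate-corrected deviation score at least 3 library SD below zero, with starting fluorescence score within 5 deviations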;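 also: channel opened by trigger with iodide after compound preincubation; score built on the fluorescence ratio of max minus min over baseline; more negative score means more quench and so TMEM16A activation or potentiation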
# Target sequence (Q8BHY3 whole entry, looked up): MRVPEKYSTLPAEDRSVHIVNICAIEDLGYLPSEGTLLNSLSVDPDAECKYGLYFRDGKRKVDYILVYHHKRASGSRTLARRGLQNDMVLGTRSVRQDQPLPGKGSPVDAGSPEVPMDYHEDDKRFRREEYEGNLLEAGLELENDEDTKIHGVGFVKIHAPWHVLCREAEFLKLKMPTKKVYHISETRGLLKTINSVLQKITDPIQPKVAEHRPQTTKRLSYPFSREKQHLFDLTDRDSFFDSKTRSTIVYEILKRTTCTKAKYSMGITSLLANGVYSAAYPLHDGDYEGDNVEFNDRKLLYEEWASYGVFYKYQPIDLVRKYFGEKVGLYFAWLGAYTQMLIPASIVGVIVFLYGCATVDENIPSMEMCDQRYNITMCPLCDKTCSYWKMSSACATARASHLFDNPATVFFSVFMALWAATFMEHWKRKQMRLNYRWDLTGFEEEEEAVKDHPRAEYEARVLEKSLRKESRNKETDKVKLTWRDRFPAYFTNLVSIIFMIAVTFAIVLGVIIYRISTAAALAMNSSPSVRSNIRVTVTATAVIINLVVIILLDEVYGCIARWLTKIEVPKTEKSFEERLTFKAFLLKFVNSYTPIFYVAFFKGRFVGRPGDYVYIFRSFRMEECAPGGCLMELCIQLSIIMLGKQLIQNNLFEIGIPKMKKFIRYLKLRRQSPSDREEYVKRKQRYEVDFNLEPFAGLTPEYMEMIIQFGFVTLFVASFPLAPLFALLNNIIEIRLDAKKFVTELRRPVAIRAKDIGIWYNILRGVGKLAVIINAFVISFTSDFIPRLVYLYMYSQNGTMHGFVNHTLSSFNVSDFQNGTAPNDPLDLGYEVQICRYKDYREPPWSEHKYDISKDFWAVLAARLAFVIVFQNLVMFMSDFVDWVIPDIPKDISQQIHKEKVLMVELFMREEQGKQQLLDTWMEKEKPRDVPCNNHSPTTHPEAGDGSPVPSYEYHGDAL
# ANO1 block: TMEM16A chloride channel inhibitors, primary screen, cell-based, HTS; Anoctamin-1 (Mus musculus), Q8BHY3; HEK293 TMEM16A/YFP iodide influx fluorescence, ionomycin; normalized B-score (activity score, 25-100; higher = stronger inhibition) at 10 µM; actives 1.2% (n = 310,000); AID 588511, 2011;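 active = ratio plate-corrected score three or more library SD toward inhibition, starting fluorescence score within five deviations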;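 also: score derived from kinetic fluorescence span divided by baseline fluorescence per well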
# Numbers without * were called inactive; i = inactive; . = no result shown. Rows were chosen to be rich in hits. Some 5.1% of all compounds tested hit in one or more screens of this group.
SMILES,MPTP block,NR3A LBD binder,CRFBP-R2 agonist,CRFR2-BP antag,TMEM16A act,ANO1 block
CSc1ccc(Cn2c(C)c(C(=O)NCc3cccc(C(F)(F)F)c3)sc2=O)cc1,0,.,.,.,.,.
CCOC(=O)c1sc(-c2ccccc2)cc1NC(=O)Nc1ccccc1,8,16*,4,-14,i,i
CC(C)CN(C(=O)c1cc(=O)[nH]c2ccccc12)c1c(N)n(Cc2ccccc2)c(=O)[nH]c1=O,0,11*,0,2,i,i
CN(C)Cc1ccccc1Sc1ccccc1Br,0,-4,0,-7,i,i
CCOC(=O)C1CCCN(c2ncnc3c2cnn3-c2ccc(Cl)cc2)C1 (configuration not stated),0,3,101*,-7,i,i
Cc1cccc(C)c1Nc1nnc(SCC(=O)Nc2ncc(C(F)(F)F)cc2Cl)s1,-14,12*,-4,-38,i,i
COc1ccc(C(=O)N2CCN(C(=O)C3CCCO3)CC2)cc1[N+](=O)[O-] (configuration not stated),0,-1,1,4,i,.
CC(C)NC(=O)CN1C(=O)CSc2ccc(S(=O)(=O)N3CCCC3)cc21,-2,1,4,64*,i,i
COc1cc(-c2oc3cc(O)cc(O)c3c(=O)c2O[C@@H]2O[C@H](COC3O[C@@H](C)[C@H](O)[C@@H](O)[C@H]3O)[C@@H](O)[C@H](O)[C@H]2O)ccc1O (some centres not stated),0,13*,-3,-9,i,.
O=S(=O)(NCCc1ccccc1)c1ccc(F)cc1Br,1,13*,-4,21,i,.
Cc1ccc(S(=O)(=O)N(C)C)cc1NC(=O)Nc1ccccc1F,6,1,1,6,i,i
CCOc1ccccc1N1CCN(C(=S)Nc2ccc(S(=O)(=O)Nc3ncccn3)cc2)CC1,-1,10*,-1,-2,i,i
Cc1n[nH]c(C)c1S(=O)(=O)N1CCN(S(=O)(=O)c2cccc(F)c2)CC1,-1,4,0,9,i,.
Cc1cc(=O)oc2cc(OCC(=O)Nc3ccc(S(=O)(=O)N(C)C)cc3)ccc12,2,0,-1,-14,i,i
Cc1ccc(NC(=O)Nc2cccs2)cc1,-6,11*,4,3,i,i
N#Cc1c(N)n(CCCN2CCOCC2)c2nc3ccccc3nc12,-1,-7,0,-1,i,i
O=C(Nc1ccc(O)c(-c2nc3ccccc3s2)c1)c1cccs1,8,26*,6,-29,i,i
O=[N+]([O-])c1cccc(S(=O)(=O)/N=C(/Nc2ccccc2)c2ccccc2)c1,0,4,-3,-6,i,.
CS(=O)(=O)c1ccc(C(=O)Nc2nc(-c3ccco3)c(-c3ccco3)s2)cc1,2,19*,1,-9,i,.
CCN(C(=O)Cn1cc(C(F)(F)F)ccc1=O)C1CCS(=O)(=O)C1 (configuration not stated),1,.,1,-1,.,.
Cc1cccc(NC(=O)c2ccc(N3CCOCC3)c([N+](=O)[O-])c2)n1,1,-1,-1,2,i,i
O=C(CSc1ccc(-c2nc3ccccc3[nH]2)cn1)Nc1ccc(S(=O)(=O)N2CCCC2)cc1,-4,29*,1,5,i,i
Cc1cccc(C)c1-n1nnnc1C(c1ccnc2ccccc12)N1CCN(C/C=C/c2ccccc2)CC1 (configuration not stated),1,.,.,.,.,.
CN(C)CCN1CCN(C2CN(C3CCCCC3)S(=O)(=O)C2)CC1 (configuration not stated),0,.,.,.,.,.
Cc1ccc(S(=O)(=O)Nc2ccc(NC(=O)c3cccs3)cc2)cc1,4,18*,0,-4,i,i
SMILES,MPTP block,NR3A LBD binder,CRFBP-R2 agonist,CRFR2-BP antag,TMEM16A act,ANO1 block
O=C(Nc1cccc(Cl)c1)OCCOC(=O)Nc1cccc(Cl)c1,10,29*,4,6,i,.
CSc1nc(Oc2ccc(F)cc2F)cc(C(F)(F)F)n1,0,3,2,0,i,i
Cc1ccc(NC(=O)CSc2nnc(C3CC3)n2CC2CCCO2)c(C)c1 (configuration not stated),-3,-5,1,-5,i,i
Cc1ccc(C(=O)O)cc1NC(=O)C1=CSCCO1,0,21*,3,18,i,i
O=C(Nc1ccc2c(c1)OCCO2)NC1(C(F)(F)F)Oc2ccccc2O1,1,-6,1,-7,i,i
Cc1ccc(C(=O)Nn2c(O)c(C=C3N=c4ccccc4=N3)sc2=S)cc1,-1,27*,8,-9,i,i
NC(=O)C1CCCN(C(=O)c2ccc(S(=O)(=O)N3CCCCCC3)cc2)C1 (configuration not stated),-1,2,0,1,-13*,.
CCOC(=O)c1c(C)oc2c1c(CN1CCN(CCO)CC1)c(O)c1ccccc12,3,-2,4,-3,i,.
Cc1cc2oc(=O)cc(CN(C)Cc3ccccc3Cl)c2cc1C,-1,1,1,-13,i,i
Cc1ccc(S(=O)(=O)N/N=C/c2ccc(OCC(=O)Nc3ccccc3Cl)cc2)cc1,-20,18*,1,-55,i,i
C#CCOCCOCCOCCNc1nc(N2CCN(C(=O)CCCCCCCCCCNC(=O)[C@H](CCCCN)n3cc(C[C@@H](C)CC)nn3)CC2)nc(N2CCN(C(=O)CCCCCCCCCCNC(=O)[C@H](CCCN=C(N)N)n3cc(C[C@@H](C)CC)nn3)CC2)n1,-4,-27,4,-48,-23*,100*
O=C(NC1CCCCC1)C(=O)c1c[nH]c2ccccc12,0,-3,3,9,i,i
COc1ccc(NC(=O)c2ccccc2SC)c(OC)c1,-2,-2,-2,15,-5.8*,i
O=[N+]([O-])c1ccc(Sc2cccc[n+]2[O-])c2nonc12,5,-6,25,-35,-4.9*,.
O=C(Nc1ccc(S(=O)(=O)N2CCOCC2)cc1)c1ccc(=O)[nH]c1,.,0,3,-1,.,i
CCOc1ccc(CNC(=S)N/N=C\c2ccc([N+](=O)[O-])cc2)cc1,3,24*,-4,-21,i,i
O=C(OCC(=O)c1c[nH]c2ccccc12)c1cc2ccccc2cc1O,2,32*,0,-21,i,i
Cc1ccc(Cl)cc1N(CC(=O)NCc1ccccc1)S(C)(=O)=O,0,3,-2,-8,i,i
Cc1oc(C)c2c(=O)ccc3c(c12)OC(N)=C(C#N)C3c1ccccc1Cl (configuration not stated),-2,-3,16,-24,i,i
Cc1nnc(NC(=O)c2sc3nc(-c4cccs4)cc(C(F)(F)F)c3c2N)s1,24,-2,213*,-243,i,i
COCCCNC(=O)c1csc([C@H]2C[C@H](O)[C@@H](CO)O2)n1,0,.,.,.,.,.
Cc1cccc(C(=O)OCC(=O)N2CCCCCC2)c1O,1,2,-1,-4,i,.
